TDP1 inh – qHTS Assay for Inhibitors of Tyrosyl-DNA Phosphodiesterase (TDP1); recombinant TDP1, AlphaScreen DNA substrate cleavage; Tyrosyl-DNA phosphodiesterase 1 (Homo sapiens), Q9NUW8; Potency, µM (top dose mostly 130 µM), hits mostly inhibitors; AID 485290, 2010; 350,000 compounds, 0.28% hits; further: nearly all actives have a fitted effect of over 40% in size
Target sequence (Q9NUW8 whole entry, looked up): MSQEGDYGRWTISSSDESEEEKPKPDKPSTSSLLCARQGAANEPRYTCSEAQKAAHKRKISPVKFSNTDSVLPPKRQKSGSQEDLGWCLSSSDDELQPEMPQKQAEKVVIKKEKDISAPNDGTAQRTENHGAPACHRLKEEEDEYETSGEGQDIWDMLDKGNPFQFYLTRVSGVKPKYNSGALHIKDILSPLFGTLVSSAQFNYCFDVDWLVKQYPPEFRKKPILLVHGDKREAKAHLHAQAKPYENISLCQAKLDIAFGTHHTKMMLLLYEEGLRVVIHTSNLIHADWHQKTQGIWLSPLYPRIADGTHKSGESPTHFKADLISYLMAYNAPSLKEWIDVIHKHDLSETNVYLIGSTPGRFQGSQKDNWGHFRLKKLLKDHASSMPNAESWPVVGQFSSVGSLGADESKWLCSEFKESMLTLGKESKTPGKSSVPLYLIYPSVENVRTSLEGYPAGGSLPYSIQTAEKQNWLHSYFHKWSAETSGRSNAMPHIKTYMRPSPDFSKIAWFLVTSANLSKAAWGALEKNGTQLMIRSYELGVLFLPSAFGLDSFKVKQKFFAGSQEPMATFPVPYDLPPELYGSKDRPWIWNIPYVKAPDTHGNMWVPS
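E. coli-derived human Tdp1, 1 nM final. Cpd preinc 15 min RT; substrate 15 nM final, 5 min RT; AS bead mix 10 ug/ml final, 10 min RT. Signal loss = tyrosine-FITC cleavage. No-enzyme wells = max signal.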
IL-1B inflam inh – qHTS for Inhibitors of Inflammasome Signaling: IL-1-beta AlphaLISA Primary Screen. THP-1 LPS/ATP IL-1B secretion, AlphaLISA, 16 h; active compounds read low. activity change, % at 57.5 µM. 360,000 compounds, 4.7% hits; in the data active means activity change below about -50%; inconclusive means mostly about -30% to -49%
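THP-1 cells pretreated 1 hr with compounds (up to 57.5 uM final), then stimulated with LPS (250 ng/mL final) plus ATP (1.25 mM final); secreted IL-1B measured by AlphaLISA after 16 hr, decreased signal indicating inhibition.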
TGFb inhibitor – qHTS for Inhibitors of TGF-b; HepG2 CAGA-GFP TGF-b/SMAD3 reporter, GFP fluorescence, 18 h; TGF-beta stimulated, 500 pg/mL final; Potency, µM (titrated, usually from 46.1 µM), most hits filed as inhibitors; 410,000 compounds, 1.2% hits; AID 588855, 2011; further: nearly all actives have a fitted effect of over 65% in size
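Smad-responsive CAGA-GFP expression was quantified in HEPG2 cells exposed to compounds and 500 pg/mL final TGF-beta for 18 h at 37 degrees C; unstimulated wells defined full inhibition.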
HepG2 viability – qHTS for Inhibitors of TGF-b: Cytotox Counterscreen | Potency, µM (top dose mostly 46.1 µM), usual class: cytotoxic | 410,000 compounds, 0.76% hits | HepG2 CAGA-GFP viability, ATP luminescence, 18 h
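CellTiter-Glo luminescence gave cytotoxicity after 18 hours at 37 degrees C. The cells were HepG2 CAGA-GFP in 1% FBS DMEM, stimulated with 500 pg/mL TGF-beta after compound addition. %Activity was normalised to no-cell wells (complete cell-killing) and DMSO (no toxicity), and curves were fitted and classified.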
DT40 TDP1 CPT – qHTS for Inhibitors of human tyrosyl-DNA phosphodiesterase 1 (TDP1): qHTS in cells in presence of CPT | 420,000 compounds, 12% hits | AID 686979, 2013 | Potency, µM (top dose mostly 46.2 µM), most hits filed as inhibitors | chicken DT40 Tdp1-/-;hTDP1 cells + 20 nM CPT, ATP luminescence, 48 h; further: nearly all actives have a fitted effect of over 55% in size
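Chicken DT40 Tdp1-/- cells complemented with human TDP1, 400 cells/well, exposed to compounds plus 20 nM camptothecin for at least 48 h at 37 C; viability read as ATP content by CellTiter-Glo luminescence.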
DT40 TDP1 no CPT – qHTS for Inhibitors of human tyrosyl-DNA phosphodiesterase 1 (TDP1): qHTS in cells in absence of CPT; DT40 Tdp1-/- hTDP1 cells, no CPT, ATP luminescence, 48 h; Potency, µM (titrated, usually from 46.2 µM), hits mostly inhibitors; 420,000 compounds, 15% hits; AID 686978, 2013; further: nearly all actives have a fitted effect of over 55% in size
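DT40 Tdp1-/-;hTDP1 cells, no CPT (DMSO vehicle only), 400 cells/well; compounds pin-transferred; ≥48 hr, 37 °C; CellTiter-Glo 30 min RT dark, luminescence read.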
Hits are given with their value; – = inactive; ? = inconclusive; · = no result shown; [ ] = another dose, or the depositor's remark. The list is not random: actives were taken first. Their share in the collection is about 19%. Unless noted, the call rests on the fitted dose curve; in most records, active means well fitted curve in the direction sought with a large enough effect; inconclusive means small, poorly fitted or top-dose-only effect, or another doubt; inactive means no such curve, though single readings can be large; an effect the other way counts as inactive or inconclusive.

SMILES | TDP1 inh | IL-1B inflam inh | TGFb inhibitor | HepG2 viability | DT40 TDP1 CPT | DT40 TDP1 no CPT
CC(C)CNC(=O)c1c(-c2ccccc2)c(-c2ccccc2)nn(C)c1=O | – | · | – | – | ? | ?
CN1CCN(C(=O)c2cnn3c(C(F)(F)F)cc(-c4cccs4)nc23)CC1 | – | – | – | – | – | –
CCOc1ccc(-n2c(SCC(=O)Nc3cccc(Cl)c3)nc3c(oc4ccccc43)c2=O)cc1 | – | · | – | – | – | –
COc1ccc(CCNC(=O)Cc2cc3c(cc2[N+](=O)[O-])OCO3)cc1OC | · | – | – | – | – | –
CNc1ncnc2ccc(-c3ccc4c(c3)OCO4)cc12 | · | · | · | · | 23µM | 18µM
O=C(Nc1ccccc1)OCCN1CCOCC1 | · | – | – | – | – | –
O=C(Nc1ccccc1)Nc1cccc2nsnc12 | – | -74 | ? | – | ? | ?
CCOc1ccc(-c2ccc(SC)nn2)cc1 | – | ? | – | 12.6µM | – | 8.2µM
CCOc1ccc(NS(=O)(=O)c2ccc(C(=O)N(C)CC(=O)Nc3ccc(C)cc3)cc2)cc1 | – | ? | ? | – | ? | 16µM
CC1(C)CC(=O)C2=C(C1)c1c(ccc3ccccc13)NC2c1ccc(C(=O)O)cc1 (configuration not stated) | · | – | – | – | – | –
CCOC(=O)c1oc2ccccc2c1CN1CCN(C(=O)c2ccccc2)CC1 | – | ? | – | – | ? | ?
COc1ccc(-c2ccc(SCc3ccccn3)nn2)cc1OC | – | -55.7 | – | – | 13µM | ?
COCCNC(=O)CSc1cc(=O)n(C)c2cc(Cl)ccc12 | – | – | – | – | – | –
CC(C)CNS(=O)(=O)c1ccc(CCC(=O)N2CCN(Cc3ccc4c(c3)OCO4)CC2)cc1 | – | ? | – | – | 13µM | 18µM
CCOC(=O)c1cc(-c2ccccc2C)nn1Cc1cc(CC)no1 | 56.2µM | – | – | – | – | ?
O=C(c1ccncc1)N1CCC2(CC1)CCN(c1ccncc1)CC2 | · | · | · | · | – | –
Cc1ccc(Sc2c(C)nn(C(C)(C)C)c2OC(=O)C(C)(C)C)cc1 | – | · | – | – | – | ?
CCOc1cc(NS(=O)(=O)c2ccccc2)c(OCC)cc1NC(=O)c1ccco1 | – | – | – | – | ? | 26µM
Cc1sc2nc(CN3CCOCC3)nc(NS(=O)(=O)c3ccccc3)c2c1C | – | – | – | – | – | –
CCOC(=O)c1c(NC(=O)c2ccc(N3C(=O)C4C5C=CC(C5)C4C3=O)cc2)sc2c1CCCC2 (configuration not stated) | – | – | – | – | ? | 23µM
O=C(COC(=O)/C=C/c1ccc(S(=O)(=O)N2CCOCC2)cc1)NCc1ccc(Cl)cc1 | – | – | – | – | ? | 26µM
COc1ccc(N(C)S(=O)(=O)c2cccc3cccnc23)c(OC)c1 | – | – | ? | – | ? | 18µM
CCOC(=O)N1CCC(NC(=O)c2ccc3c(c2)N(Cc2ccc(F)cc2)C(=O)c2ccccc2S3=O)CC1 (configuration not stated) | – | · | ? | – | 16.4µM | ?
CCCCNC(=S)N/N=C/c1ccc(OCC(=O)Nc2c(C)cc(C)cc2C)c(OC)c1 | – | – | – | – | – | ?
O=C1CC(/C=C/c2cccnc2)=Nc2ccccc2N1 | – | -93 | – | – | 13µM | 16µM
SMILES | TDP1 inh | IL-1B inflam inh | TGFb inhibitor | HepG2 viability | DT40 TDP1 CPT | DT40 TDP1 no CPT
COc1cc(Cl)c(C)cc1NC(=O)c1ccc2c(Cl)c3c(nc2c1)CCC3 | – | · | – | – | – | –
O=C(NC(c1ccccc1)c1ccc2ccccc2n1)C1CCN(Cc2ccc(Oc3ccccc3)cc2)CC1 (configuration not stated) | · | ? | ? | – | ? | ?
CCc1nc2cc(C(=O)N[C@H]3CCCCNC3=O)cc(NC(=O)c3ccccc3OC)c2n1C | · | · | · | · | – | –
CCOC(=O)c1c(-c2ccccc2)csc1NC(=O)CSc1nc(C)cc(C)n1 | – | – | ? | – | ? | 23µM
CCOc1ccc(CCN2C(=S)N([C@@H](CC(C)C)CN3CCCC3CN3C(=S)NC[C@@H]3Cc3ccccc3)C[C@@H]2CC(C)C)cc1 (some centres not stated) | · | – | · | · | ? | 16µM
CSc1ccc(COC(=O)c2cc([N+](=O)[O-])ccc2N2CCOCC2)cc1 | – | – | ? | – | 0.041µM | 0.026µM
COC(=O)c1ccc(Nc2cc(C)nc3ccc(C)cc23)cc1 | · | -93 | ? | – | 15µM | 21µM
Cc1cc(NC(=O)c2cncc(Br)c2)ccc1NC(=O)c1cc2ccccc2o1 | · | ? | – | – | 13µM | 8.2µM
S=C1NC[C@H](c2ccccc2)N1CCCCC1CCCCC1 | – | – | 18µM | 11µM | ? | ?
Cn1c(C(=O)NCCCN2CCc3ccccc3C2)cc2c(=O)n(C)c3ccccc3c21 | – | -53.2 | – | – | ? | ?
CCOC(=O)N1CCc2c(sc3c2c(=O)n(-c2ccc(CC)cc2)c(=O)n3CC(=O)c2ccccc2)C1 | – | · | – | – | ? | –
CCC/C=C(\CCC)C(NS(=O)(=O)c1cccc2cccnc12)c1ccc(-c2ccccc2)cc1 (configuration not stated) | – | · | · | · | · | ·
CCOc1ccccc1C(=O)NCC(=O)OCc1csc(CC(=O)Nc2ccc(C)cc2)n1 | – | – | – | – | ? | –
O=C(CCC1N=C2c3ccccc3N=C(SCc3ccc(F)cc3)N2C1=O)NC1CCCCC1 (configuration not stated) | – | · | – | – | 20.6µM | 10.3µM
CCc1cccc(C)c1NC(=O)CCNC(=O)c1cccc(C)c1 | – | – | – | – | – | –
COc1cc(NC(=O)c2c(-c3ccccc3Cl)noc2C)c2ncccc2c1 | · | – | – | – | 16µM | 16µM
COc1ccc(-c2cc3c(=O)n(CC(=O)Nc4cc(F)ccc4F)ccn3n2)cc1OC | – | · | – | – | – | –
